For 27 compounds, Potency results are on record in PubChem BioAssay (NCATS).

Inconclusive results are not listed. The source made the active and inactive calls. Calls come from the whole dose curve; as a rule, active = well fitted cell-killing curve with a large enough effect; inconclusive = small, poorly fitted or top-dose-only effect, or effect the other way; inactive = flat fitted curve, though single readings scatter.

Assay in all cases: Primary qHTS to identify gynecologic anti-cancer compounds using libraries of approved drugs and bioactive compounds (AID 1345084); note: nearly all actives have a fitted effect of over 55% in size
Common to all, as to conditions: Gynecologic cancer cell panel viability, ATPlite luminescence, 48 h; series mostly up to 57.5 µM

One assay concerns PA-1. In a few lines: (§1)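 Cells, 1,000 per well, were allowed to settle for 16 h at 37 C before compound addition. Five concentrations were tested for 48 h, and viability was read by ATPlite luminescence after 15 min at room temperature.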
The test system of the next assay is SKOV3. In a few lines: as §1
The subject of the next assay is Tov-21-G. In short, it runs like this:
as §1

A further assay deals with Tov112D. In a few lines:
as §1
Potency is the fitted concentration of half-maximal effect.

Consider `COc1cc2c(Oc3ccc(NC(=O)C4(C(=O)Nc5ccc(F)cc5)CC4)cc3F)ccnc2cc1OCCCN1CCOCC1`, for which the Potency was 28.2 µM (active) in the assay with PA-1, 22.4 µM (active) in the assay with SKOV3, 15.8 µM (active) in the assay with Tov-21-G and 12.6 µM (active) with Tov112D.
`Cc1c(CN2CCN(S(C)(=O)=O)CC2)sc2c(N3CCOCC3)nc(-c3cnc(N)nc3)nc12`: the Potency with PA-1 is 1.58 µM (active); with SKOV3 it was 0.562 µM (active); with Tov-21-G, 2 µM (active).
As for `C[C@]12CC[C@H](O)CC1=CCC1C2CC[C@]2(C)C(n3cnc4ccccc43)=CCC12` (some centres not stated), the Potency result in the assay with PA-1, in the assay with SKOV3, in the assay on Tov-21-G and with Tov112D was “inactive” throughout.
For `Cc1ccc(C(=O)Nc2cccc(C(F)(F)F)c2)cc1-c1ccc2nc(NCCN3CCOCC3)ncc2c1`, the Potency with PA-1 is 12.6 µM (active); in the assay with SKOV3, 15.8 µM (active); in the assay with Tov-21-G, 14.1 µM (active).
In the case of `Cc1cnc(-c2cnc(NCCNc3ccc(C#N)cn3)nc2-c2ccc(Cl)cc2Cl)[nH]1`, the Potency entry in the assay with PA-1, in the assay on SKOV3, in the assay with Tov-21-G and with Tov112D was “inactive” throughout.
In the case of `CCCCOc1c(C(=O)c2c(F)cc(C)cc2F)cnc2n[nH]cc12`, in the assay on PA-1, the Potency is 7.94 µM (active). Moreover, the Potency result in the assay with SKOV3 was “inactive”.
Turning to `COc1cc(C)c(Sc2cnc(NC(=O)c3ccc(CNC(C)C(C)C)cc3)s2)cc1C(=O)N1CCN(C(C)=O)CC1` (configuration not stated), the Potency with PA-1 was 22.4 µM (active).
With `C[C@]1(CO)CN(c2cc(C(=O)Nc3ccc4c(c3)-c3c(c(C(N)=O)nn3-c3ccc(F)cc3)CC4)c(Cl)cn2)C[C@@]1(C)CO`, in the assay with PA-1, the Potency was 11.2 µM (active).
As to `COc1ccc(-c2cc3c(C)nc(N)nc3n(C3CCC(OCCO)CC3)c2=O)cn1` (configuration not stated), the results for the Potency in the assay on PA-1, in the assay on SKOV3 and in the assay with Tov-21-G were 2.51 µM (active), 1.26 µM (active) and 6.31 µM (active), respectively.
Turning to `O=C(O)Cn1nnc(-c2cc(N3CCC(Oc4cc(F)ccc4Br)CC3)no2)n1`, the Potency result in the assay on PA-1, with SKOV3, in the assay with Tov-21-G and in the assay with Tov112D was “inactive” in each case.
With `CCOc1ccccc1OCCNC(C)Cc1ccc(OC)c(S(N)(=O)=O)c1` (configuration not stated), the Potency entry in the assay with PA-1, in the assay on SKOV3, with Tov-21-G and in the assay with Tov112D was “inactive” each time.
As to `CCCCCCCCCC(=O)N[C@@H](Cc1c[nH]c2ccccc12)C(=O)N[C@H](CC(N)=O)C(=O)N[C@@H](CC(=O)O)C(=O)N[C@@H]1C(=O)NCC(=O)N[C@@H](CCCN)C(=O)N[C@@H](CC(=O)O)C(=O)N[C@H](C)C(=O)N[C@@H](CC(=O)O)C(=O)NCC(=O)N[C@H](CO)C(=O)N[C@@H]([C@@H](C)CC(=O)O)C(=O)N[C@@H](CC(=O)c2ccccc2N)C(=O)O[C@@H]1C`, the Potency entry in the assay with PA-1, in the assay on SKOV3, with Tov-21-G and in the assay with Tov112D was “inactive” throughout.
For the compound `Clc1cccc(-n2nnnc2NCc2ccccc2Oc2ccccn2)c1Cl`, the Potency result in the assay on PA-1, with SKOV3, in the assay on Tov-21-G and in the assay with Tov112D was “inactive” each time.
With `CCNC(=O)Nc1ccc2ncc(Nc3ccc(C)cc3)nc2n1`, the Potency entry in the assay on PA-1, in the assay with SKOV3, in the assay with Tov-21-G and in the assay on Tov112D was “inactive” throughout.
For `COc1cc(Nc2ncc(F)c(Nc3ccc4c(n3)N(COP(=O)(O)O)C(=O)C(C)(C)O4)n2)cc(OC)c1OC`, the Potency was 11.2 µM (active) in the assay with PA-1, 10 µM (active) with SKOV3 and 14.1 µM (active) with Tov-21-G.
Consider `CC(O)C1C(=O)N2C(C(=O)O)=C(SC3CNC(C(=O)N(C)C)C3)C(C)C12` (configuration not stated), for which the Potency entry in the assay on PA-1, with SKOV3, with Tov-21-G and with Tov112D was “inactive” throughout.
Regarding `CC(=O)Nc1nc(C)c(-c2ccc(Cl)c(S(=O)(=O)NCCO)c2)s1`, the Potency in the assay with PA-1 is 15.8 µM (active); with SKOV3 it was 11.2 µM (active).
With `OCc1ccc(-c2ccc(-c3ccc(CO)s3)o2)s1`, the Potency is 0.355 µM (active) in the assay with PA-1 and 12.6 µM (active) in the assay on SKOV3. In addition, in the assay with Tov-21-G, the Potency entry is “inactive”.
In the case of `Clc1ccc2ncc(-c3cccc(NC4CNC4)n3)n2c1`, the Potency result in the assay on PA-1, in the assay on SKOV3, in the assay with Tov-21-G and in the assay with Tov112D was “inactive” each time.
On to `CC(C)(C)c1cc(NC(=O)Nc2ccc(-c3cn4c(n3)sc3cc(OCCN5CCOCC5)ccc34)cc2)no1`, for which the Potency entry with PA-1, in the assay on SKOV3, in the assay on Tov-21-G and with Tov112D was “inactive” each time.
Regarding `C=CC(=O)Nc1cccc(Oc2nc(Nc3ccc(N4CCN(C)CC4)cc3OC)ncc2Cl)c1`, the Potency entry in the assay with PA-1 was “inactive”. Further, in the assay on SKOV3, the Potency was 15.8 µM (active).
On to `COc1ccc2c(c1)CC[C@@H](CN(C)CC(=O)O)[C@H]2c1ccccc1`, for which the Potency result with PA-1, with SKOV3, in the assay on Tov-21-G and in the assay on Tov112D was “inactive” throughout.
For the compound `O=C(c1cncc(Br)c1)N1CCC(N2CCCC2)CC1`, the Potency entry in the assay on PA-1, in the assay on SKOV3, in the assay on Tov-21-G and in the assay on Tov112D was “inactive” each time.
Regarding `COCCOc1ccc2c(c1)ncn2-c1ccc2cccc(N3CCC(N)CC3)c2n1`, the Potency with PA-1 was 7.94 µM (active).
With `C1Cc2[nH]nc(-c3nn[nH]n3)c2C1`, the Potency entry with PA-1, in the assay on SKOV3, in the assay on Tov-21-G and in the assay on Tov112D was “inactive” in each case.
As for `CN(C1CCc2c(c3ccccc3n2CC(=O)O)C1)S(=O)(=O)c1ccc(F)cc1` (configuration not stated), the Potency entry in the assay with PA-1, in the assay on SKOV3, with Tov-21-G and with Tov112D was “inactive” in each case.
For the compound `COC(=O)Nc1ccc(-c2nc(N3CCOCC3)c3cnn(C4CCN(Cc5cccnc5)CC4)c3n2)cc1`, the values for the Potency in the assay with PA-1, with SKOV3 and with Tov-21-G were 15.8 µM (active), 2 µM (active) and 2.82 µM (active), respectively.
